# Results from PubChem BioAssay (EPA / NIEHS).
# A structure can be active in one record and inactive in another. Active and inactive are the calls of the source. Rule for the calls: active = hit-call score of the fitted dose curve at least 0.9, where 1 is the maximum; inactive = score below 0.9.
# Read-out: Vascular cell adhesion molecule 1 (VCAM1), VCAM1 (gene 7412)
# Assay: BSK_IMphg_VCAM1: BioMAP Diversity Plus: IMphg Assay for Vascular cell adhesion molecule 1 (VCAM1) Biomarker Activity (AID 2284286)
# Details: primary human endothelial cells with macrophages
# Experimental: BSK_IMphg is a cell-based, multiplexed-readout assay that uses venular endothelial cells and macrophages, a human vascular primary cell, with measurements taken at 24 hours after chemical dosing in a microplate: 96-well plate.BSK_IMphg_VCAM1 is an assay component measured in the BSK_IMphg assay. It measures VCAM-1 antibody related to regulation of gene expression using ELISA technology.Data from the assay component BSK_IMphg_VCAM1 was analyzed at the endpoint, BSK_IMphg_VCAM1, in the positive analysis fitting direction relative to DMSO as the negative control and baseline of activity. Using a type of binding reporter, gain or loss-of-signal activity can be used to understand protein changes. To generalize the intended target to other relatable targets, this assay endpoint is annotated to the 'cell adhesion molecules' intended target family, where the subfamily is 'Immunoglobulin CAM'.
# The levels of cell surface (or secreted, indicated by the prefix "s") biomarker endpoints were measured by ELISA. Overt cytotoxicity to cells in confluent adherent cultures (all systems other than the BT system) was assessed by measuring total protein levels using sulforhodamine B (SRB) staining in parallel cultures at the time of biomarker measurements, indicated as SRB endpoints. For proliferation assays for adherent cell types, individual cell types are cultured at sub-confluence and relative cell numbers quantified by SRB staining at time points optimized for each system (48 h: 3C and CASM3C systems; 72 h: BT and HDF3CGF systems; 96 h: SAg system). SRB was performed by staining cells with 0.1% SRB after fixation with 10% TCA and reading wells at 560 nm.Viability and proliferation of PBMC (T cells) was quantified by Alamar Blue reduction for the SAg and BT systems. For PBMC viability (referred to as PBMC Cytotoxicity within the assay endpoint names), cells were plated (75,000/well in a 96-well plate) and then chemical samples added for 1 h before addition of activators, SEB and TSST-1 (20 ng/mL final concentration each). Cells were incubated for 90 h. Then, Alamar Blue (20 uL/well) (Invitrogen, Cat DAL1100) was added for 6 h, and the plates were read with a fluorescence microplate reader at 546/580 nm (excitation/emission). For PBMC proliferation, cells were plated and activated as above but incubated for only 16 h prior to addition of Alamar Blue. Plates were read after 6 h.
SMILES,outcome,AC50
O=S(=O)(F)C(F)(F)C(F)(F)C(F)(F)C(F)(F)C(F)(F)C(F)(F)C(F)(F)C(F)(F)F,inactive,
C=CC(=O)OCC(F)(F)C(F)F,inactive,30 µM (active)
NC(=O)C(F)(F)C(F)(F)F,inactive,
O=C(O)C(F)(F)OC(F)(F)C(F)(F)OC(F)(F)F,inactive,
O=C(O)C(F)(F)OC(F)(F)C(F)(F)OC(F)(F)C(=O)O,inactive,
OCC(F)(F)OC(F)(F)C(F)(F)OC(F)(F)C(F)(F)OC(F)(F)CO,inactive,
O=C(O)C(F)(F)C(F)(F)C(=O)O,inactive,
CC(O)C(F)(F)C(F)(F)F (stereo unspecified),inactive,
OCC(F)(F)OC(F)(F)C(F)(F)OC(F)(F)CO,inactive,
OCC(F)(F)OC(F)(F)C(F)(F)OC(F)(F)C(F)(F)OC(F)(F)F,inactive,47.7 µM (active)
O=C(O)C(F)(OC(F)(F)C(F)(F)C(F)(F)F)C(F)(F)F (stereo unspecified),inactive,
COC(=O)C(F)(F)C(F)(F)OC(F)(C(F)(F)F)C(F)(F)OC(F)=C(F)F (stereo unspecified),inactive,
O=C(O)C=CC(F)(C(F)(F)F)C(F)(F)F,inactive,
FC(F)(F)C(F)(C(F)(F)F)C(F)(F)C(F)(F)CC1CO1 (stereo unspecified),inactive,
